# Screens from PubChem BioAssay.
# MCF10A rerep: DNA re-replication induction in MCF 10a cells; MCF 10A DNA re-replication, Hoechst nuclear intensity, 48 h; Potency, µM (doses to about 46.1 µM), for the others: at the top dose activity, positive = re-replication, most hits filed as activators; 350,000 compounds, 2.9% hits; also: % of control where 0% means no effect; nearly all actives have a fitted effect of over 50% in size
# KB-3-1 tox: kills parental KB-3-1 adenocarcinoma cells; KB-3-1 viability, CellTiter-Glo ATP luminescence, 72 h; Potency, µM (top dose mostly 46.1 µM), usual class: cytotoxic; 400,000 compounds, 1.4% hits; also: % is scaled to controls: 0 for no effect and ±100 for the full control effect; nearly all actives have a fitted effect of over 60% in size
#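 Cells are dispensed, compounds pinned in, plates held at 37 °C for 72 h, then CellTiter-Glo is added and luminescence read after 10 minutes. Cell line: parental KB-3-1 in phenol-red-free DMEM, 10% FBS.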
# HT1080 IDH1KD tx: toxicity to HT-1080 IDH1 knockdown cells (counter line); AID 686971; 360,000 compounds, 2% hits; Potency, µM (titrated, usually from 46.1 µM), without a hit: at the top dose activity, negative = toxicity, usual class: cytotoxic; HT-1080 IDH1 knockdown viability, ATP luminescence, 48 h;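 also: 0% = DMSO wells and -100% = cell-free medium wells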
#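 Using the IDH1-knockdown HT-1080 line run in the same batch and compound series as the NT line, viability after 48 h at 37 °C was determined by CellTiter-Glo luminescence and expressed as % activity.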
# KB-V1 cytotox: KB-V1 MDR subline cytotoxicity | KB-V1 MDR cells viability, CellTiter-Glo, 72 h | Potency, µM (top dose mostly 46.1 µM), usual class: cytotoxic | 400,000 compounds, 3.4% hits; also: % is scaled to controls: 0 for no effect and ±100 for the full control effect; nearly all actives have a fitted effect of over 60% in size
#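 Compound-treated KB-V1 multidrug-resistant cells, 72 h, 37 degrees C; viability by CellTiter-Glo. Fitted qHTS curves give the values.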
# SW480 rerep: induces DNA re-replication in SW480 colon adenocarcinoma cells; 340,000 compounds, 1.8% hits; SW480 DNA re-replication, Hoechst DNA content imaging, 48 h; Potency, µM (doses to about 46.1 µM), without a hit: at the highest dose re-replication activation, most hits filed as activators; AID 624297; also: % of control where 0% means no effect; nearly all actives have a fitted effect of over 55% in size
#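 Image-based read-out: total Hoechst fluorescence of nuclei (405 nm excitation, 500-530 nm emission), with hits raising the fraction of high-intensity nuclei. SW480 colon cells incubated 48 hr with compounds at 37 C.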
# HT1080NT lethal: kills 2HG-producing HT-1080-NT fibrosarcoma cells | HT-1080-NT fibrosarcoma viability, CellTiter-Glo ATP luminescence, 48 h | Potency, µM (titrated, usually from 46.1 µM), without a hit: top-dose activity, negative = less viability, most hits filed as cytotoxic | 360,000 compounds, 1.6% hits | AID 686970;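 also: NT is the 2HG producing partner of a matched IDH1 knockdown line; 0% = DMSO-treated cells and -100% = media-only wells without cells; nearly all actives have a fitted effect of over 55% in size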
#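 Luminescent CellTiter-Glo readout after 48 hours of compound exposure at 37 degrees C defined viability of HT-1080-NT cells. Activity was normalized to DMSO wells and cell-free media wells; concentration-response curves were fitted and assigned curve classes.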
# * marks the source's active call; other numbers are inactive results; i = inactive; ? = inconclusive; · = not tested or not shown; [ ] = another dose, or the depositor's remark. An excerpt weighted towards active compounds, which were near 8% of everything screened. Calls follow the shape of the dose curve; as a rule, active = well fitted curve in the direction sought with a large enough effect; inconclusive = small, poorly fitted or top-dose-only effect, or another doubt; inactive = no such curve, though single readings can be large; an effect the other way counts as inactive or inconclusive. Potency is read from the fitted curve at half-maximal effect.
SMILES,MCF10A rerep,KB-3-1 tox,HT1080 IDH1KD tx,KB-V1 cytotox,SW480 rerep,HT1080NT lethal
COc1cc(CNc2ccc(N3CCN(C(C)=O)CC3)cc2)ccc1OCc1ccc(F)cc1,10.3µM*,i,?,i,1.0%,23.1µM*
CC(C)CNc1nc(N)c([N+](=O)[O-])c(N2CCCCCC2)n1,?,18.4µM*,?,9.2µM*,16.3%,?
O=C(C[n+]1cccc2ccccc21)c1ccc(F)cc1,·,i,·,i,·,·
COC(=O)[C@@]12C[C@@H](CC(=O)NCCc3ccccc3OC)C(=O)N(Cc3ccccc3)C1=CCC(C)(C)C2,·,i,?,11.6µM*,·,?
COc1ccc(OCCn2cc(C=O)c3ccccc32)cc1,?,i,-7.1%,i,-6.9%,-11.6%
COc1ccc(Cl)cc1NC(=O)C1CCCN(c2ncnc3c2nc2n3CCCCC2)C1 (stereo not given),12.5%,i,13.1%,i,-4.5%,3.4%
O=C(c1ccccc1)N(Cc1nc2ccccc2c(=O)[nH]1)C1CCCC1,?,i,-9.9%,?,-5.1%,-15.2%
Cc1cccc(C(=O)OC(C)C(=O)NCC2CCCCC2)c1O (stereo not given),5.0%,i,5.9%,i,-3.2%,4.3%
COc1ccc(C)cc1NC(=O)c1ccc2c(c1)CCN2S(=O)(=O)c1ccc(Cl)cc1,·,i,·,i,·,·
Cc1cc(-n2c(SCC(=O)NCc3cccs3)nc3n[nH]c(C)c3c2=N)ccc1Cl,?,i,?,i,5.2%,?
O=C(CCl)Nc1cn(-c2ccccc2)nc1-c1ccccc1,?,?,-29.1%,20.6µM*,-52.0%,?
O=C(Nc1ccncc1)C1CCN(S(=O)(=O)c2ccccc2C(F)(F)F)CC1,?,·,-22.9%,·,-5.9%,-17.0%
Cc1ccccc1C(=O)n1nc(-c2cccnc2)nc1NCc1ccc(F)cc1,·,i,·,i,·,·
COc1ccc(-c2nnc(C3CCN(S(=O)(=O)c4cccc(Cl)c4)CC3)o2)cc1,·,?,·,i,·,·
COc1ccccc1NC(=O)N(Cc1ccco1)Cc1cc2ccc(C)c(C)c2[nH]c1=O,7.31µM*,5.8µM*,2.59µM*,5.8µM*,18.4µM*,3.66µM*
COCCNc1nc(-c2ccc(OC)cc2)c(-c2ccc(OC)cc2)s1,?,i,0.0%,i,-97.1%,-11.1%
COc1cc(/C=C(\NC(C)=O)C(=O)NC(C)(C)C)ccc1OC(C)=O,-11.0%,i,-1.9%,i,-1.3%,-1.5%
S=c1[nH]cc(-c2ccccc2)n1-c1ccccc1Cl,7.5%,i,-0.8%,13µM*,-2.9%,7.0%
CCOc1ccc(NC(=O)c2c(NCc3cccs3)sc3c2CCCCC3)cc1,·,i,·,i,·,·
O=c1c2cnn(-c3ccccc3)c2nc(-c2cccs2)n1-c1cccc(Cl)c1,?,?,0.0%,10.3µM*,5.8%,3.1%
CSc1ccc(-c2nc3ccc(C)cn3c2Nc2ccccc2C)cc1,·,i,·,i,·,·
CCN(CC)C1=N/C(=C\c2ccc(OC)cc2)C(=O)N1c1ccccc1,18.4µM*,i,-13.0%,8.2µM*,16.4µM*,-9.9%
CCn1c(COc2cccc(C)c2C)nnc1SCC(=O)Nc1cc(C)on1,1.4%,i,14.5%,i,-2.3%,9.7%
CCOC(=O)c1c(C)[nH]c(C(=O)OCC(=O)Nc2cc(C)ccc2OC)c1C,?,i,-0.2%,?,-14.1%,-1.9%
COC(=O)CN1C(=S)N(Cc2ccccc2)C(=O)C1CC(=O)Nc1ccc(Br)cc1 (stereo not given),18.4µM*,i,?,i,?,?
SMILES,MCF10A rerep,KB-3-1 tox,HT1080 IDH1KD tx,KB-V1 cytotox,SW480 rerep,HT1080NT lethal
Cc1cc(C(=O)COc2cccnc2[N+](=O)[O-])c(C)n1Cc1ccco1,?,?,20.6µM*,?,?,?
Nc1nc(NCCO)nc(N2CCCCCC2)c1[N+](=O)[O-],6.2%,i,-5.7%,i,3.7%,2.9%
CN1CCN(C(=O)c2ccc(Cl)c(S(=O)(=O)N3CCCCCC3)c2)CC1,-9.1%,i,9.8%,?,-4.6%,5.6%
CCN(CC)c1ccc2cc(C(N)=O)c(=N)oc2c1,18.4µM*,i,-12.6%,?,?,-10.7%
COc1ccc(C(=O)C[n+]2cc(Br)cc3ccccc32)cc1,·,i,·,i,·,·
O=C(Cc1ccc(F)cc1)N1CCC(c2nc3c(nnn3Cc3ccc(Cl)cc3)c(=O)[nH]2)CC1,·,i,·,i,·,·
Cc1cc(=O)c2ccccc2n1CC(=O)NCc1ccccc1,?,i,-0.4%,4.61µM*,-2.0%,0.7%
Cc1ccc(CNC(=O)Cc2ccc(-n3c(=O)[nH]c4ccsc4c3=O)cc2)cc1,2.06µM*,1.3µM*,4.11µM*,i,6.51µM*,3.66µM*
COC(=O)[C@@]12C[C@@H](CC(=O)NCCCCc3ccccc3)C(=O)N(Cc3ccc4c(c3)OCO4)C1=CCC(C)(C)C2,·,?,?,23.1µM*,·,?
O=C(NCCN1CCN(c2ccccc2)CC1)c1cccn2c(=O)c3ccccc3nc12,12.5%,i,-0.8%,?,-2.1%,6.6%
Cc1ccc(C(=O)Nc2cccc([N+](=O)[O-])c2)cc1S(=O)(=O)Nc1ccc(NC(=O)c2ccccc2)cc1,4.7%,i,-2.0%,i,4.0%,-1.4%
Cc1cc(NC(=O)CCCS(=O)(=O)c2nc(-c3cccs3)cc(C(F)(F)F)n2)no1,4.11µM*,13µM*,5.8µM*,i,?,5.8µM*
CCc1cccc(NC(=O)CCS(=O)(=O)c2ccc(C)cc2)c1,·,i,·,i,·,·
O=C(N/N=C/c1cccs1)c1ccc2ccccc2c1,23.1µM*,20.6µM*,-14.0%,?,?,?
CCCCN1/C(=C/c2ccc3ccccc3[n+]2CC)Sc2ccccc21,7.5%,i,14.6µM*,i,-1.3%,?
O=c1oc2ccccc2cc1-c1nnc(NCc2ccco2)s1,9.2µM*,?,-1.3%,?,13µM*,3.6%
COC(=O)C(Nc1ccccc1Cl)(c1cc(C)c(O)c(C)c1)C(F)(F)F (stereo not given),?,?,?,8.2µM*,-2.2%,?
CCC(C)NCC(=O)Nc1cc(S(=O)(=O)N(CC)c2ccccc2)ccc1Cl (stereo not given),25.9%,?,-12.0%,i,13.5%,-19.6%
